Unmarked numbers belong to inactive results.

Three molecules from the supplement of paper PMC11732987, “Enantioselective OTUD7B fragment discovery through chemoproteomics screening and high-throughput optimisation” (Communications Chemistry, 2025) can be followed below.

Common to all, as to assay: log2 ratio of Biotin-Ahx-Ub-VS probe labelling (fragment/DMSO); higher = less target engagement (more negative = stronger competition), active = hit call of the paper (q ≤ 0.05, log2 ratio ≤ -1)
Settings in all cases: compound concentration: 200 uM; treatment time: 3 h

Test [1] deals with T1, USP42 (UniProt Q9H9J4).
T1 sequence (whole entry): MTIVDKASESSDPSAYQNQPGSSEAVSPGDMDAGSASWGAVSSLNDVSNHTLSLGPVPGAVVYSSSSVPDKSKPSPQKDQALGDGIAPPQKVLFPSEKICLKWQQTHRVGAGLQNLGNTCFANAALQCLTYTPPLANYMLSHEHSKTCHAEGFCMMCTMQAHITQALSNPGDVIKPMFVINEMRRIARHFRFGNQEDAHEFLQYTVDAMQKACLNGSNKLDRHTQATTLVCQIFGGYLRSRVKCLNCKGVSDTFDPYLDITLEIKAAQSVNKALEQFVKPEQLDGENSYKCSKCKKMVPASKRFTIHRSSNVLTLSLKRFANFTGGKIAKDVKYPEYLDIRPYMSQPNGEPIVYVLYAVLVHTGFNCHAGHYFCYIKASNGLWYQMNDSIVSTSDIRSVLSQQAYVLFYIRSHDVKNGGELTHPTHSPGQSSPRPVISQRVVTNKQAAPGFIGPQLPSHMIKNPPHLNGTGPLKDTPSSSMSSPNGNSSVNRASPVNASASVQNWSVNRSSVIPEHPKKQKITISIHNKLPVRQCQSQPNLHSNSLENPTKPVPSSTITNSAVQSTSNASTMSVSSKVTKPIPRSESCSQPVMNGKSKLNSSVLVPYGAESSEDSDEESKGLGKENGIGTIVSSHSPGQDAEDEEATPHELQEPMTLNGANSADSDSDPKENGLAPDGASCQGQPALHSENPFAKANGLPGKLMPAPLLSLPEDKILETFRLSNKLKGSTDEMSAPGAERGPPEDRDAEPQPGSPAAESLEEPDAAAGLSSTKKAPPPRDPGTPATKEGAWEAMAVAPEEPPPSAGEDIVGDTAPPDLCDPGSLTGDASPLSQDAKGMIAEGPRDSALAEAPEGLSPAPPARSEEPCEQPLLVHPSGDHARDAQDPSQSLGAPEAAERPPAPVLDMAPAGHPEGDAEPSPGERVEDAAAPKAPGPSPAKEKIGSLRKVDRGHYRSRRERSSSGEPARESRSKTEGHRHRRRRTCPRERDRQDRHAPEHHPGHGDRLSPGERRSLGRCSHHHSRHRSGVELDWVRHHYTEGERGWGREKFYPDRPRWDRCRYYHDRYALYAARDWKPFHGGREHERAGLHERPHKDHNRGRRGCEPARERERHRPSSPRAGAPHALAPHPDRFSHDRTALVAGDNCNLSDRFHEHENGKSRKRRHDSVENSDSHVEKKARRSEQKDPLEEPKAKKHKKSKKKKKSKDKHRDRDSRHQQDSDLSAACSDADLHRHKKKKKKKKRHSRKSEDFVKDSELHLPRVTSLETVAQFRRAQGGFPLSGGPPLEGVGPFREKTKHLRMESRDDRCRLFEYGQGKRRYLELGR
A digest of the protocol: (§1)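 Lysate from HEK293T cells, 495 µg per sample in Tris/CHAPS/IGEPAL buffer with protease inhibitors, was treated for 3 h in triplicate with fragment at 200 µM or vehicle. Biotin-Ahx-Ub-VS was next added at 0.5 µM final for 1 h. The labelled DUBs were enriched with NeutrAvidin, digested with LysC and trypsin, and run by diaPASEF LC-MS/MS, with values given as average log2 fragment/vehicle ratios by unpaired t-test on global-median-normalised Spectronaut quantities of proteins with ≥2 unique peptides.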

Test [2] has as its target USP46 (UniProt P62068). Put shortly:
as §1

The target in test [3] is T2, USP47 (UniProt Q96K76).
T2 sequence (whole entry): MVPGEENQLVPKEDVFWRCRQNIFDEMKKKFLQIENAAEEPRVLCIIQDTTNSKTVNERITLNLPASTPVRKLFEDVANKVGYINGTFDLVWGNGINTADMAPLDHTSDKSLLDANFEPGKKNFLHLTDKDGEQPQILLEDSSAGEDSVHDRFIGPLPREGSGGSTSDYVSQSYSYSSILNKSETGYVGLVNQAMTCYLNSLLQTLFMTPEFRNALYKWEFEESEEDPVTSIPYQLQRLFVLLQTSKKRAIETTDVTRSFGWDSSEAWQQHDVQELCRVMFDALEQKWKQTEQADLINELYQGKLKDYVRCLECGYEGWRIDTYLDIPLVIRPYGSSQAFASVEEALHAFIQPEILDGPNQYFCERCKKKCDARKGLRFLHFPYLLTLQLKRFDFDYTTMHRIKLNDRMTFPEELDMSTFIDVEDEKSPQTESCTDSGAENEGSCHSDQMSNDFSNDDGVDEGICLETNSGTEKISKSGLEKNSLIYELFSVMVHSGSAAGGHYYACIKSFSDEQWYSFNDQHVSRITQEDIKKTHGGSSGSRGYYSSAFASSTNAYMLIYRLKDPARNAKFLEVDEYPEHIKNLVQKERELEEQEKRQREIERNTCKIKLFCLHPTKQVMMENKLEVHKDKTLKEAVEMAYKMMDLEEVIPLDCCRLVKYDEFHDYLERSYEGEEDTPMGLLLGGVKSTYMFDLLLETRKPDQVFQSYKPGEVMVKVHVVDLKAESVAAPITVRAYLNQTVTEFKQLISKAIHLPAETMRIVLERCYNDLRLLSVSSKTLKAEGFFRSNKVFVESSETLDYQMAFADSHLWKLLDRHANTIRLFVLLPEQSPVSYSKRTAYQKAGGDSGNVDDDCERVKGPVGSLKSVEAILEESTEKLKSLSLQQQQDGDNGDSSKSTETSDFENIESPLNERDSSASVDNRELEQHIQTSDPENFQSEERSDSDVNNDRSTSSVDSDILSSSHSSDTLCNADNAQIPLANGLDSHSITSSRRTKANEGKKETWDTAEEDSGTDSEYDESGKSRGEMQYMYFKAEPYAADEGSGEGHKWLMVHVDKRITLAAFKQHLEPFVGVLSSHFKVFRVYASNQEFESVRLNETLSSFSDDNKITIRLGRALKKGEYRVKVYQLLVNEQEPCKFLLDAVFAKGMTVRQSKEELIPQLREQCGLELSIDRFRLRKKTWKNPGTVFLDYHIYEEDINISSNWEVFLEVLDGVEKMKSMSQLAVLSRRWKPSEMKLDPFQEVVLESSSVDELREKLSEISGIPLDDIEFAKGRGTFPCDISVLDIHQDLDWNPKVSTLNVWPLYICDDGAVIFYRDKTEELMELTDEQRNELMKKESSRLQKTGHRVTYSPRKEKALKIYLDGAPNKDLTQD
Put shortly:
as §1

Test [4] deals with T3, USP48 (UniProt Q86UV5).
T3 sequence (whole entry): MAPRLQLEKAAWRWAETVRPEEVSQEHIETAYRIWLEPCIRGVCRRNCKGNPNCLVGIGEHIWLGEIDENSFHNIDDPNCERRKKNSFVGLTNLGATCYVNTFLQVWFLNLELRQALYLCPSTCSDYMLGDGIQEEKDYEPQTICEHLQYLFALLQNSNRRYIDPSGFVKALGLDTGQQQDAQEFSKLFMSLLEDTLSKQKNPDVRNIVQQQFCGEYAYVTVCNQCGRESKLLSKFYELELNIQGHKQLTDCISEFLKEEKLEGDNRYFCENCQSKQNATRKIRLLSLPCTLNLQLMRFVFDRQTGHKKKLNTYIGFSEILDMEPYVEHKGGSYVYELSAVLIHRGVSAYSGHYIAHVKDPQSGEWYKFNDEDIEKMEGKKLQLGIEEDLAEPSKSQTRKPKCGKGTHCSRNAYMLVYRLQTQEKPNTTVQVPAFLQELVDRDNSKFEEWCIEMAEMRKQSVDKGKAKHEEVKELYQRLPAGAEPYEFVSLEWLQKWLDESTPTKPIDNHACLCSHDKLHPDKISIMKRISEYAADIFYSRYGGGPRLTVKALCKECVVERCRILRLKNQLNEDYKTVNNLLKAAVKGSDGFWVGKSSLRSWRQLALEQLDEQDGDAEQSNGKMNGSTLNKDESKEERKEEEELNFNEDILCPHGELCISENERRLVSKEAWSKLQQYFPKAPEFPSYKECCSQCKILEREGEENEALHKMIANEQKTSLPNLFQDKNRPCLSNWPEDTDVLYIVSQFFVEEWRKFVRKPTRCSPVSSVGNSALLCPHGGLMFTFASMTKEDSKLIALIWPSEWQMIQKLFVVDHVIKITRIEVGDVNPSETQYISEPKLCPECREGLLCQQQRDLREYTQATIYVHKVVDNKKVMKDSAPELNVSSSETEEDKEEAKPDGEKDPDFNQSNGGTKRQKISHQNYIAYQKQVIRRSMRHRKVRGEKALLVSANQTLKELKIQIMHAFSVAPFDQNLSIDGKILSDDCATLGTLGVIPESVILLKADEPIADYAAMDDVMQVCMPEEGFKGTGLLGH
A digest of the protocol:
as §1

Test [5] addresses T4, USP5 (UniProt P45974).
T4 sequence (whole entry): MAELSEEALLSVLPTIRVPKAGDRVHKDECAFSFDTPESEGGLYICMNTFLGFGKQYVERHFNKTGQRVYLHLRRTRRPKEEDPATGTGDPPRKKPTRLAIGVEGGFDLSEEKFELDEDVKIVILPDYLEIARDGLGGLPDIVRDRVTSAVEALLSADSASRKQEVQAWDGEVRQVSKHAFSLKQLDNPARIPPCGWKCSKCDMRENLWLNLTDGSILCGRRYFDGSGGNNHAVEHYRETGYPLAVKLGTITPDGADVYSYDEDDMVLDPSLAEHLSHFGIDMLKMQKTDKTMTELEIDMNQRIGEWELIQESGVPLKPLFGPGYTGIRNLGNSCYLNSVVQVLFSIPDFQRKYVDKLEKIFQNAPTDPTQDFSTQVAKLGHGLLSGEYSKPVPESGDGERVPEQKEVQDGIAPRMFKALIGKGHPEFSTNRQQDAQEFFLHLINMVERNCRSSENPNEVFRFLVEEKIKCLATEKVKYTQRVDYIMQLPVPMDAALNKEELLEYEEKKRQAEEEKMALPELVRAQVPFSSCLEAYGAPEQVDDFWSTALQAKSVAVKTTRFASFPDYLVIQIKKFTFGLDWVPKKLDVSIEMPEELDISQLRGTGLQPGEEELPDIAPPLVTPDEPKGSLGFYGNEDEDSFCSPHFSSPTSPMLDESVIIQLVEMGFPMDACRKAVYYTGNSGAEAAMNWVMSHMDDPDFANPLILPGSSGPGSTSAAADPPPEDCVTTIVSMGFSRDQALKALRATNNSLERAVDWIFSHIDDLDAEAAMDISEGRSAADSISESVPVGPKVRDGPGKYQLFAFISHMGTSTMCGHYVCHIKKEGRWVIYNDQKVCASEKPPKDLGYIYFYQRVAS
Put shortly: as §1

The target in test [6] is USP54 (UniProt Q70EL1). A digest of the protocol:
as §1

Test [7] addresses USP7 (UniProt Q93009). A digest of the protocol:
as §1

Test [8] addresses T5, USP8 (UniProt P40818).
T5 sequence (whole entry): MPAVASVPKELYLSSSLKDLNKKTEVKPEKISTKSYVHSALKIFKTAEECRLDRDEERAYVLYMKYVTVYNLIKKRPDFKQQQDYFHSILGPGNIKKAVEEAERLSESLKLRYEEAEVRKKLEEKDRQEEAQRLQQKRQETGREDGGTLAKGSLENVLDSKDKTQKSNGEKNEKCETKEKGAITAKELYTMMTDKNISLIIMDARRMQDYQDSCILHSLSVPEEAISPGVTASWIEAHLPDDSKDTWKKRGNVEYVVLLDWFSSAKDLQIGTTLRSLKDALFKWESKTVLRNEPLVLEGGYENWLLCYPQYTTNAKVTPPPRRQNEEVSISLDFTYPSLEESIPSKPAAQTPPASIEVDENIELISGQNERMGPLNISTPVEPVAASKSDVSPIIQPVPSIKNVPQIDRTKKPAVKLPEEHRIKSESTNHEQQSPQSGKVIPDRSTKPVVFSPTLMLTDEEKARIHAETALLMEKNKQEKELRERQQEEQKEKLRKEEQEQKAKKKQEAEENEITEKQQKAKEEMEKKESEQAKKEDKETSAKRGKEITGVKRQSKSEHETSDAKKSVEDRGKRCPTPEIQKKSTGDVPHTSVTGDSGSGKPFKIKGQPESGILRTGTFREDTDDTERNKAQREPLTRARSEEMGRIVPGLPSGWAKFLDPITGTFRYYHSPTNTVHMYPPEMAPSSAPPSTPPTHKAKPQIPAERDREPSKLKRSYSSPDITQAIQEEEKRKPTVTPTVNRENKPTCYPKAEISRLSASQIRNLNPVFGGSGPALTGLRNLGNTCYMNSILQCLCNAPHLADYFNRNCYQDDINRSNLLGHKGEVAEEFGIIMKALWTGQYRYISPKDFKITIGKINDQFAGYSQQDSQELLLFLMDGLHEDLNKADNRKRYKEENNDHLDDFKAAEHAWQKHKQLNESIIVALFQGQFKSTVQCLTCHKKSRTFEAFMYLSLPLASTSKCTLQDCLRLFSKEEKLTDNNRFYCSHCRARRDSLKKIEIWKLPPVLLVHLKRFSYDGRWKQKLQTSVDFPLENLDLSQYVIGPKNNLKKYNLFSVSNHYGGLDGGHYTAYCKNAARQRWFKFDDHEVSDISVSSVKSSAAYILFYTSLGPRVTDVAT
Put shortly:
as §1

Test [9] concerns the target USP9X (UniProt Q93008). A digest of the protocol: as §1
For test [10], the target named is UniProt O00487. Put shortly:
as §1

Sequence of UniProt O00487 (O00487 whole entry): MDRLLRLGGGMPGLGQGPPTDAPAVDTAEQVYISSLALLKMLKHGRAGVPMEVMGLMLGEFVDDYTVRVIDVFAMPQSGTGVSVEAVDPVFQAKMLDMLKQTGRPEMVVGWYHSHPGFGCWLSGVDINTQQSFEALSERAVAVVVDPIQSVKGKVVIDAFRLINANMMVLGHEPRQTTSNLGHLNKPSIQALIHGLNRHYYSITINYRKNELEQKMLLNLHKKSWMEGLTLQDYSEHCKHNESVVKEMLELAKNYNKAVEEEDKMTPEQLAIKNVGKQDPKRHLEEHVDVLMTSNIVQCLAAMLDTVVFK
Sequence of USP9X (Q93008 whole entry): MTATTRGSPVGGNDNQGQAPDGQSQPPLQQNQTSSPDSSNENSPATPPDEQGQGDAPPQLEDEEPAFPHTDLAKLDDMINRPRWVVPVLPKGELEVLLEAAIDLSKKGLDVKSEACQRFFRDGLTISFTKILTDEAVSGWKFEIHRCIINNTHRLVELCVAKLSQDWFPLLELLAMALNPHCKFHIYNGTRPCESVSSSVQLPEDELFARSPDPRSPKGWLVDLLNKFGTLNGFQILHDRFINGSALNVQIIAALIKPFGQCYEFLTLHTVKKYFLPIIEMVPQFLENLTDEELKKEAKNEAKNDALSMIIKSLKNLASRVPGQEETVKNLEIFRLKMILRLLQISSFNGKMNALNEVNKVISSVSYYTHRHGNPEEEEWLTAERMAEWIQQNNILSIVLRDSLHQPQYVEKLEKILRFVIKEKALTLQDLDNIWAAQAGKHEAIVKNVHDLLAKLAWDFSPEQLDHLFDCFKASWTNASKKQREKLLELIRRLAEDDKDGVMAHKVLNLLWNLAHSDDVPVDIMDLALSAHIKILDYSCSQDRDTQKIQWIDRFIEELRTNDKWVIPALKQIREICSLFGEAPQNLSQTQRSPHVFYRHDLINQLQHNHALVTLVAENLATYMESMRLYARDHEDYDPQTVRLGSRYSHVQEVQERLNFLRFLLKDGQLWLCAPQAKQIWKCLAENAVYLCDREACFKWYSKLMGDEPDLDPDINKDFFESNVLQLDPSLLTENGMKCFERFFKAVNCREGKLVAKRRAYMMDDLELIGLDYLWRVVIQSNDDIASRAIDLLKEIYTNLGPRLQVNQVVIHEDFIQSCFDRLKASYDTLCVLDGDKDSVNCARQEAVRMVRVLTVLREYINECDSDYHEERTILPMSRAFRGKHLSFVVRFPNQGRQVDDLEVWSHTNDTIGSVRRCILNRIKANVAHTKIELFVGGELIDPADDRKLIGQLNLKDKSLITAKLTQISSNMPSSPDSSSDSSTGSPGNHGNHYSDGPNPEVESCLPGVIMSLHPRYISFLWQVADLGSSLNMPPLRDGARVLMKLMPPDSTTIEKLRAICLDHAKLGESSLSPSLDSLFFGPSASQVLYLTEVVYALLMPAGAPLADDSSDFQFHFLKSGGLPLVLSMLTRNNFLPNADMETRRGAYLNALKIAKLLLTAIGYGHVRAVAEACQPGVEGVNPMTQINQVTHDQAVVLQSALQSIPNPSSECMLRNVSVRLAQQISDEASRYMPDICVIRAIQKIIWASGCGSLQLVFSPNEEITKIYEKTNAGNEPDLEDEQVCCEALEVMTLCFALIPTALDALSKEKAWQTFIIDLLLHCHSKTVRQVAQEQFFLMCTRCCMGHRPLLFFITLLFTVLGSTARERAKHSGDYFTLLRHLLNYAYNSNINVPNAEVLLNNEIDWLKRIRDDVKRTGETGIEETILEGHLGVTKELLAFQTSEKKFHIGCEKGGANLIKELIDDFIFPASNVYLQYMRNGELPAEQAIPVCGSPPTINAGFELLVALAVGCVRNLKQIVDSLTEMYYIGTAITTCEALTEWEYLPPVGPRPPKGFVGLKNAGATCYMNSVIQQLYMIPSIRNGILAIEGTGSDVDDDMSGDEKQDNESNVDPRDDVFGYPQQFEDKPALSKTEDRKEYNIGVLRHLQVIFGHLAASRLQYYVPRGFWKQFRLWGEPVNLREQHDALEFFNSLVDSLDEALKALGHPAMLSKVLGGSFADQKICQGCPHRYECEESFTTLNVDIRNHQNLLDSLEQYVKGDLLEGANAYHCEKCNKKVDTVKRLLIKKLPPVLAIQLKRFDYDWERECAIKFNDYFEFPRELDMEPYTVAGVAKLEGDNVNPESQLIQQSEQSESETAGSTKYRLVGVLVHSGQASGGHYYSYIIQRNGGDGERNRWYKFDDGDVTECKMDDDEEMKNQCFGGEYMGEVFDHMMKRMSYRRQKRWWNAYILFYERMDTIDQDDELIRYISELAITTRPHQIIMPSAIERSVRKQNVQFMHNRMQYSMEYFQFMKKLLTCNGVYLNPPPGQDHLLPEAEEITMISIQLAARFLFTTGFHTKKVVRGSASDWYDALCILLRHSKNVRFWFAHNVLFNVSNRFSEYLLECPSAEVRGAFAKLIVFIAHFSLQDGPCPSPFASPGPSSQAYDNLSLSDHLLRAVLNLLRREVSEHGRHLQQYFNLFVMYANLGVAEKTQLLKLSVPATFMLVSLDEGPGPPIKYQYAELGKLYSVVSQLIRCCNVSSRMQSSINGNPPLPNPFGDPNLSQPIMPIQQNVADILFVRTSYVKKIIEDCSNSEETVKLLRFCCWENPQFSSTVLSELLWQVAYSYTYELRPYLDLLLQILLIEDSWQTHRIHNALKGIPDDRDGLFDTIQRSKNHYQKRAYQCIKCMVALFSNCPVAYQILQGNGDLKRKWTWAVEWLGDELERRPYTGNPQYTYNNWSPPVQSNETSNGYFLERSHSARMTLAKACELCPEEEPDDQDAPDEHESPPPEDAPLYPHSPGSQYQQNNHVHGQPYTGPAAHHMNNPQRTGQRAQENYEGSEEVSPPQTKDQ
Sequence of USP7 (Q93009 whole entry, looked up): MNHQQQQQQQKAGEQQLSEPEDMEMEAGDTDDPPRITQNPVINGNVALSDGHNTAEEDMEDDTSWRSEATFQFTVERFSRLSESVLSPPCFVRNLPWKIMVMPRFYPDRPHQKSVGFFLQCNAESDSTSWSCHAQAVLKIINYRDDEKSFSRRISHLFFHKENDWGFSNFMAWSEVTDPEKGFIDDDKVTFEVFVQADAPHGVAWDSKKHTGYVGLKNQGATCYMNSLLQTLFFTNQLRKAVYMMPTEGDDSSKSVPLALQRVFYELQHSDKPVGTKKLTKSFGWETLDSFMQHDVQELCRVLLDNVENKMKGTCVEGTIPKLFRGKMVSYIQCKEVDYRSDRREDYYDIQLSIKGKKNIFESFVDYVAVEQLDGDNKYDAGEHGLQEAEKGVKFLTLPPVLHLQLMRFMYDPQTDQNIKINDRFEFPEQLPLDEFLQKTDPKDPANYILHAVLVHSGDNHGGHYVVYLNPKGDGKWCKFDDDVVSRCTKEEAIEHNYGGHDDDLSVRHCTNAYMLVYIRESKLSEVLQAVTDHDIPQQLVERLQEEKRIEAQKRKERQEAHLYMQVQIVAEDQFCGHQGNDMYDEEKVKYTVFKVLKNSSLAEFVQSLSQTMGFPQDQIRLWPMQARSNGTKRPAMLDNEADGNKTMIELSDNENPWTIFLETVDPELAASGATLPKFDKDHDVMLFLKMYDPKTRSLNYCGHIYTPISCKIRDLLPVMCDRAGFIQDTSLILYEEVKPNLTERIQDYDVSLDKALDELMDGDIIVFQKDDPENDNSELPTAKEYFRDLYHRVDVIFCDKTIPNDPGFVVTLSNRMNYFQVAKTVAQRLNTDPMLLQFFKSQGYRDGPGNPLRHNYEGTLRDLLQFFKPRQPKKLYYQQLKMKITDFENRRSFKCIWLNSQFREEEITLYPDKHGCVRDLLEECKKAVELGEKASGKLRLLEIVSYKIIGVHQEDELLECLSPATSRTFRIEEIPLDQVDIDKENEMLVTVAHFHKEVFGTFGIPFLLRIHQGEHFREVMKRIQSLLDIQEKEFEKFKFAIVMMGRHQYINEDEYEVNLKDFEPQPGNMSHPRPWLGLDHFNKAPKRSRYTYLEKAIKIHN
Sequence of USP46 (P62068 whole entry): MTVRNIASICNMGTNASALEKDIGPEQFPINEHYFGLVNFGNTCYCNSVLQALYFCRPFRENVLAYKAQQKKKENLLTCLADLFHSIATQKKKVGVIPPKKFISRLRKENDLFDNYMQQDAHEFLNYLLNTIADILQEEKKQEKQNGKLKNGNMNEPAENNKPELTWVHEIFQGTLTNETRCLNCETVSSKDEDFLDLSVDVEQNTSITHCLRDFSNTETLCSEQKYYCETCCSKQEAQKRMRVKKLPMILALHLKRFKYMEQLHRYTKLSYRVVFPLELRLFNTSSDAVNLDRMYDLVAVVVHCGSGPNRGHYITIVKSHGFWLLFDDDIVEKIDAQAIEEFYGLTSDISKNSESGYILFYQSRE

Turning to `CN(CCc1ncc(Br)cn1)C(=O)CCl.Cl`, the “log2 ratio of Biotin-Ahx-Ub-VS probe labelling” value (shortened to “log2 ratio”) in test [1] is 0.325; in test [2], -0.136; in test [3], -0.331; in test [4], -0.46; in test [5], 0.24; in [6], 0.619. Besides, the “log2 ratio” value in [7] is -0.266; in [8], -0.602; in [9], -0.319; in test [10], -0.0172.

On to `Cl.O=C(CCl)NCc1ccnc(Oc2ccccc2F)c1`, for which the “log2 ratio” value in test [1] was -0.336; in [2], 0.0702; in [3] it was -0.71; in [4], -0.278; in test [5], 0.126; in test [6], 0.365. In addition, the “log2 ratio” value was -0.357 in test [7], -0.181 in test [8], -0.17 in test [9] and 0.13 in test [10].

On to `O=C(CCl)N1CCc2nc[nH]c2C1c1ccc(Cl)cc1` (stereo not given), for which the “log2 ratio” value is -0.0471 in test [1]; -0.363 in test [2]; -0.614 in [3]; -1.05 (active) in test [4]; -0.146 in [5]; 0.015 in test [6]. For the same molecule, the “log2 ratio” value in test [7] is -1.31 (active); in test [8], 0.126; in test [9], -0.619; in test [10] it was 0.0187.
